# Test results taken from PubChem BioAssay AID651815 (National Center for Advancing Translational Sciences (NCATS), 2012).
# About 1,100 (52%) of roughly 2,100 compounds were called active. Not shown: some 29% with an inconclusive outcome. So high a share suggests a set chosen from earlier hits. Some of the results follow. A number with no mark means an inactive call. Calls follow the shape of the dose curve; as a rule, active = well fitted inhibition curve with a large enough effect; inconclusive = small, poorly fitted or top-dose-only effect; inactive = no such curve, though single readings can be large or run the other way.
# Target: DNA dC->dU-editing enzyme APOBEC-3F (Homo sapiens) (UniProt Q8IUX4)
# Test: qHTS for inhibitors of Vif-A3F interactions: Cherry picks counterscreen; also: nearly all actives have a fitted effect of over 65% in size
# Conditions: HeLa A3F-eYFP/Vif cells, eYFP fluorescence, 24 h; series mostly up to 46.1 µM; activity, negative = inhibitor: at the top concentration
# In short: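 Rescue of Vif-driven A3F-eYFP degradation read as cellular eYFP fluorescence after 24 h compound exposure (several concentrations) in stable HeLa cells; MG132 (2 mM stock) as positive control.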
# % is scaled to controls: 0 for no effect and ±100 for the full control effect; potency is read from the fitted curve at half-maximal effect.
# Chain of DNA dC->dU-editing enzyme APOBEC-3F (Homo sapiens) (Q8IUX4 whole entry, looked up): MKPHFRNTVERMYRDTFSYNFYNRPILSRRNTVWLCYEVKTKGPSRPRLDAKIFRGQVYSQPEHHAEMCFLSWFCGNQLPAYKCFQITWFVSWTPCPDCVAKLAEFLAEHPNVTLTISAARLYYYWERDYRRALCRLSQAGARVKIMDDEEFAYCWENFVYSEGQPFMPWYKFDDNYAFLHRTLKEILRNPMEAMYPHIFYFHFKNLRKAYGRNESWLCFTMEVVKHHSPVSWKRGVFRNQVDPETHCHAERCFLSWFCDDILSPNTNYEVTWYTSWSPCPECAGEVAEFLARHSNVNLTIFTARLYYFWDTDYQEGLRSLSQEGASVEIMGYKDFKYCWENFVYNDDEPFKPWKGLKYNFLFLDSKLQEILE
Structure (SMILES),Potency,"activity, negative = inhibitor"
COc1ccc(-c2cnc3c(NC=O)cc(-c4ccoc4)cn23)cc1OC,11.2 µM (active),–
O=C(NC(=S)N1CCN(C2CCCCC2)CC1)c1ccccc1,–,-3.42%
COc1cc(N2CCCC2)c(OC)cc1/C=C(/C#N)c1ccc(F)cc1,9.2 µM (active),–
COc1cc(/C=N/Nc2ccc(Cl)nn2)cc(OC)c1O,–,0.483% [at 36.9 µM]
CN1C(=S)N(c2cccnc2)C(=O)/C1=C\c1ccc(N(C)C)cc1,9.94 µM (active),–
CCCNC(=O)c1ccccc1NC(=O)c1ccc2c(c1)NC(=O)C(C)S2 (centres undefined),6.27 µM (active),–
Cn1c(=O)c2c(nc(NC3CCCC3)n2C)n(C)c1=O,–,7.15%
N#CC(C(=S)Nc1ccccc1)c1nc2ccccc2[nH]1 (centres undefined),–,-11.5%
COc1ccccc1N=C1NC(=O)/C(=C/c2ccc(N(C)C)cc2)S1,6.51 µM (active),–
COc1ccc2[nH]cc(/C=C/c3cc[n+](C)cc3)c2c1,16.4 µM (active),–
Clc1ccsc1-c1csc(-c2cccnc2)n1,15.8 µM (active),–
CC1CCN(C(=O)C(C)Sc2nc(-c3ccccc3)cc(C(F)(F)F)n2)CC1 (centres undefined),–,-2.71%
Cn1cccc1/C=C1\CC(C(C)(C)C)C/C(=C\c2cccn2C)C1=O (centres undefined),1.3 µM (active),–
CCCN1C(=O)/C(=C\C=C2\N(CC)c3ccccc3C2(C)C)SC1=S,2.59 µM (active),–
Cc1sc2ncnc(SCC(=O)NC(C)(C)C)c2c1C,–,2.59%
COC(=O)/C(=C\Nc1ccc(Cl)cc1Cl)NC(=O)c1ccc(OC)cc1,3.96 µM (active),–
CCCCN1C(=O)/C(=C/C=C2/CC(C)(C)CN2C)SC1=S,–,21.9% [at 36.9 µM]
Cc1ccc2nc(/C(C#N)=C/c3ccc(-c4cccc(Cl)c4)o3)[nH]c2c1,8.2 µM (active),–
CCCOc1ccccc1C1CC(=O)Nc2cc3c(cc21)OCO3 (centres undefined),3.96 µM (active),–
CC(=Nc1ccccc1)C1=C(O)C(Cc2ccccc2)NC1=O (centres undefined),0.314 µM (active),–
Cc1cccc(N2CCN(C(=O)c3cccc(N4CCCC4=O)c3)C(C)C2)c1 (centres undefined),6.27 µM (active),–
Cc1ccc2nc(-c3ccccn3)c(Nc3ccccc3C)n2c1,–,3.66%
Fc1ccc(-c2cnn3c(-c4cccs4)ccnc23)cc1,15.8 µM (active),–
N#Cc1cc2ccccc2nc1SCC(=O)Nc1ccccc1N1CCOCC1,–,-24.1%
CC(=O)/C(=C\N(C)C)Sc1ccc(Cl)cc1,–,4.05% [at 36.9 µM]

Structure (SMILES),Potency,"activity, negative = inhibitor"
COc1cccc(Cn2c(-c3nonc3N)nc3ccccc32)c1,1.58 µM (active),–
O=c1[nH]cnc2n[nH]nc12,10.3 µM (active),–
Oc1ccc(C2=NNC(=NCc3ccc4c(c3)OCO4)SC2)c(O)c1,4.98 µM (active),–
N#CC(C#N)=C1C=C2C=C(N3CCOCC3)CCC2CC1 (centres undefined),–,24.4%
COc1cc2c(cc1OC)CN(C(=O)/C=C/c1cccs1)CC2,2.8 µM (active),–
COc1ccccc1NC(=O)Cc1ccc(-c2ccccc2)cc1,–,-0.174%
CC(/C=N/NC(=O)c1cccc(F)c1)=C\c1ccccc1,12.5 µM (active),–
CCN(CC)c1ccc(/C=N/N=C(N)N)c(O)c1,4.44 µM (active),–
Cc1ccc(S(=O)(=O)Nc2nc3ccccc3nc2Nc2cccc(S(=O)(=O)N3CCCC3)c2)cc1,3.26 µM (active),–
CN1C(=O)c2cccc(NCCCN3C(=O)c4ccccc4C3=O)c2C1=O,18.4 µM (active),–
Nc1c(C(=O)C2CC2)sc2nc(-c3cccs3)cc(C(F)(F)F)c12,1.16 µM (active),–
Cc1ccc(C)c2nc3sc(C(=O)N4CCOCC4)c(N)c3cc12,15.8 µM (active),–
N#CC(=Cc1ccccn1)c1nc(-c2ccc(Cl)cc2)cs1,12.5 µM (active),–
Cc1cccc(N=C2NC(=O)/C(=C/c3cccn3C)S2)c1,–,-27.7% [at 36.9 µM]
COc1ccccc1-c1cc(NC=O)c2ncc(-c3cccc(C(=O)N(C)C)c3)n2c1,14 µM (active),–
CCCCN(CCC(=O)O)c1ccc(/C=C/c2ccnc3ccccc23)cc1,18.4 µM (active),–
COC(=O)c1sc2nc(CSc3ccc(Br)cc3)[nH]c(=O)c2c1C,–,-15.7%
CC(=O)c1cccc(NC(=O)/C=C/c2ccc([N+](=O)[O-])s2)c1,16.4 µM (active),–
CN[C@H]1CCc2cc(OC)c(OC)c(OC)c2-c2ccc(N(C)CC(OC)OC)c(=O)cc21,2.8 µM (active),–
CCOC(=O)/C=c1/s/c(=C\c2c(OC)ccc3ccccc23)c(=O)n1CC(=O)NCC1CCCO1 (centres undefined),9.94 µM (active),–
C/C(CCC(C)C)=N\NC(=S)NCc1ccccc1,–,0.97%
CCCN(C(=O)CSc1n[nH]c(-c2ccc(OC)cc2)n1)c1c(N)n(Cc2ccccc2)c(=O)[nH]c1=O,–,-7.52%
Cc1ccc2nc(SCC(=O)Nc3ccc4sc(C)nc4c3)c(C#N)cc2c1,16.4 µM (active),–
O=C(Nc1ccc(Oc2ccc(NC(=O)Nc3ccccc3Cl)cc2)cc1)Nc1ccccc1Cl,18.4 µM (active),–
